This is a sample that favours compounds with a hit; in the whole collection about 3.5% have one here.
GPR151 ag = activators of human GPR151; Q8TDV0; PathHunter beta-arrestin GPR151 cells, luminescence; activation, % at 11.2 µM; 1% of 650,000 active; AID 1508602; in the data active = activation above about 4.9%;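 note: 0% = median of compound wells and 100% = cells with positive control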
FBW7 activator = activators of human E3 ligase FBW7; Q969H0; AlphaScreen FBW7–phospho-cyclin E peptide binding, activator screen; normalized activity (activation), % at 26.1 µM; 0.13% of 650,000 active; AID 1259310; in the data active = normalized activity above about 1.9%;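 note: purified mutant Fbw7 with reduced substrate affinity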
Target sequence (Q969H0 whole entry, looked up): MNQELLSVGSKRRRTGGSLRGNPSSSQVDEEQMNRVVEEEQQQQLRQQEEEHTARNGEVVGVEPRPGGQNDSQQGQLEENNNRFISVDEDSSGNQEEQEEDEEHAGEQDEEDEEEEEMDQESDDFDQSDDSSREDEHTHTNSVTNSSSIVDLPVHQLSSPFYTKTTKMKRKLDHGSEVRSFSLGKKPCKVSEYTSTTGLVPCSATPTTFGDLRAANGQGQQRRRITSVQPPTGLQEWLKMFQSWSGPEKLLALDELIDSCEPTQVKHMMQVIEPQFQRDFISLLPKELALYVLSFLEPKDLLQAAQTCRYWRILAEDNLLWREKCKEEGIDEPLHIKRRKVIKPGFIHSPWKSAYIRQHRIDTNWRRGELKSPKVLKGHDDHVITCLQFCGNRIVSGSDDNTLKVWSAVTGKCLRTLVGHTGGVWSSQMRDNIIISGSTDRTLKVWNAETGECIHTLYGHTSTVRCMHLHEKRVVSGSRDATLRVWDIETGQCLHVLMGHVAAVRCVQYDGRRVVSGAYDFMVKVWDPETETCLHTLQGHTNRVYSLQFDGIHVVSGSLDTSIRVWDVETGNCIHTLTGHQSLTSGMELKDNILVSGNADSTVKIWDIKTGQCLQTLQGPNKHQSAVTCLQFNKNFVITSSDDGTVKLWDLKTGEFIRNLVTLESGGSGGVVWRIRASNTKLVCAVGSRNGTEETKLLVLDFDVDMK
TEAD-YAP block = TEAD-YAP interaction inhibition; 1.4% of 640,000 active; HEK-TIYL cells, TEAD-Gal4/YAP UAS-luciferase luminescence; inhibition, % at 9.12 µM; in the data active = inhibition above about 32%;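 note: 0% = median of test compound wells and 100% = reference inhibitor wells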
MITF inh = blocks human microphthalmia-associated transcription factor; AlphaScreen MITF homodimerization, bead proximity signal; inhibition, % at 2.6 µM; 0.91% of 650,000 active; AID 1259374; in the data active = inhibition above about 50%;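 note: 0% = vehicle wells with protein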
GPR151 confirm = human GPR151 activation, confirmation screen. activation, % at 11.2 µM. AID 1508609. shares compounds with GPR151 ag. GPR151 PathHunter beta-arrestin cells, luminescence, 90 min; % of EA-reagent control over plate median. 6,700 tested, under 10 active;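 active = mean percent activation across replicates above the confirmation screen cutoff of 4.91%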
GPR119 ag = GPR119 activation, counter-screen for GPR151 activators | shares compounds with GPR151 ag | GPR119 PathHunter beta-arrestin cells, luminescence, 90 min; 0 = compound-well median, 100 = enzyme-acceptor control | activation, % at 11.2 µM | 0.3% of 6,700 active;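 active = mean percent activation in the counterscreen above 29.09%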;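 note: counterscreen on off-target GPR119 to flag nonselective hits from the GPR151 activator screen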
Starred values were filed as active, the others as inactive; x = no result given; ! = not active in a repeat.

SMILES | GPR151 ag | FBW7 activator | TEAD-YAP block | MITF inh | GPR151 confirm | GPR119 ag
O=C(/C=C/c1ccco1)N1CCN(c2ccc(-c3ccccn3)nn2)CC1 | -1 | -1 | -5 | 49 | x | x
CN1C(=O)/C(=C2\SC(=S)N(c3ccc(C(=O)O)cc3)C2=O)c2ccccc21 | 5.6* | 0 | 7 | 21 | 1 | 16
COc1ccc(/C=N/N(C)C2=NCCN2)c(OC)c1OC | 6.9* | 0 | 2 | 3 | 0 | -8
CCn1c(=O)n(CC(=O)NCC2COc3ccccc3O2)c(=O)c2ccccc21 (stereo unspecified) | -1 | 0 | -2 | 6 | x | x
Cc1ccc(N2CC(=O)Nc3ccccc3S2(=O)=O)cc1 | 1 | 0 | -7 | 14 | x | x
CC1CN(C(=O)CCC(=O)NC2CCCC2)c2ccccc2O1 (stereo unspecified) | 5.1* | 0 | -6 | 5 | 0 | -2
Cc1ccccc1NC(=O)CN(c1ccc(Cl)cc1C)S(C)(=O)=O | 5.3* | 0 | -3 | 1 | 1 | 14
CC(=N)c1c(O)c2cc([N+](=O)[O-])ccc2oc1=O | 5.7* | 0 | 9 | 0 | 0 | 1
CCOC(=O)C1CCC(CN(Cc2ccccc2C)S(=O)(=O)c2ccc(F)c(C)c2)CC1 (stereo unspecified) | 0 | 1 | -3 | 24 | x | x
COc1cccc(CN2CCNC(=O)C2CC(=O)NCCc2ccc(Cl)cc2)c1 (stereo unspecified) | 0 | 0 | 2 | -10 | x | x
O=C(O)COc1ccc(/C=N/NC(=O)Cn2nnc(-c3ccccc3Cl)n2)cc1 | 7.8* | 1 | 3 | 19 | 0 | -11
O=C(Cc1ccccc1)c1ccc(O)cc1O | 1 | 0 | -5 | 12 | x | x
COc1ccc(-c2cccc(C(=O)NCCCN3CCCC3=O)c2)cc1 | 2 | 0 | -10 | -10 | x | x
CC1(C)CC(=O)C2=C(C1)OC(c1ccc(Cl)cc1Cl)C(C#N)=C2N (stereo unspecified) | 10* | 0 | 8 | -4 | 1 | 11
CCOC(=O)C1=C(C)N=c2s/c(=C\c3ccc(Br)o3)c(=O)n2C1c1cccs1 (stereo unspecified) | 4.9* | 0 | 6 | 2 | -1 | 0
CCCOc1ccccc1CNC(C)(C)C | 9.3* | 0 | -13 | -22 | 1 | 3
N#CC1=C(NC(=O)c2ccc([N+](=O)[O-])cc2)CCC1 | 5.6* | 0 | 9 | 3 | -1 | 6
CSc1ccccc1C(=O)N(C)Cc1ccccc1 | 5.8* | 1 | -10 | 3 | 0 | 9
O=C1C(=O)N(CC2CCCO2)C(c2ccc(Cl)cc2)/C1=C(/O)c1ccccc1 (stereo unspecified) | -1 | 0 | 0 | 6 | x | x
CN(C)CCN(C)C(=O)c1cccc(OC2CCN(C3CCCCCC3)CC2)c1 | -1 | 0 | -7 | 8 | x | x
O=C(NC(NC(=O)c1ccccc1F)c1ccc2c(c1)OCO2)c1ccccc1F | 11* | 0 | 1 | -3 | 1 | 0
CCOc1ccc(/C=C2\C(=O)NC(=S)N(CC)C2=O)c2ccccc12 | -2 | 0 | 8 | 14 | x | x
Oc1ccccc1N1CCN(C(=S)Nc2ccccc2)CC1 | 0 | 0 | 2 | -1 | x | x
O=C(OCCN1CCOCC1)c1cccc(Br)c1 | 8.3* | 0 | -28 | -3 | -1 | -12
CO[C@H]1C=CO[C@@]2(C)Oc3c(C)c(O)c4c(O)c(c(C=NN5CCN(C)CC5)c(O)c4c3C2=O)NC(=O)C(C)=CC=C[C@H](C)[C@H](O)[C@@H](C)[C@@H](O)[C@@H](C)[C@H](OC(C)=O)[C@@H]1C | 6.0*! | 0 | x | -4 | 0 | -6
CCN(c1ccccc1C)S(=O)(=O)c1nnc(NC(=O)c2ccc(F)cc2)s1 | 10* | 0 | 7 | 6 | 0 | -6
CN(C(=O)C12CC3CC(CC(C3)C1)C2)c1nnc(-c2cccnc2)s1 | -1 | 0 | 5 | 9 | x | x
CCN1C(=O)NC(c2cc(C)ccc2C)C(C(=O)OC)=C1C (stereo unspecified) | 0 | 0 | 5 | 11 | x | x
CCN(CC)C(=O)CN(c1ccccc1)S(=O)(=O)c1ccc(C)cc1 | 6.4* | 0 | -3 | 13 | 2 | 12

Screening data (PubChem BioAssay)
